Measurements: PubChem BioAssay
Active and inactive are the calls of the source.

What was measured:
[1] = binders of probe aFSTL3 on microarray, primary screen, stem cell growth factor project, biochemical, small-molecule microarray, fluorescence 635/667 (AID 1064); conditions: higher = more signal;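 also: measures binding of the biotinylated anti-FSTL3 antibody to printed compounds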
[2] = binders from COS7 lysate, DM2A8 probe, primary screen, torsin A project, cell lysate, small-molecule microarray, fluorescence 635/667 (AID 1065); conditions: higher = more signal, COS7 lysate expressing mutant human TOR1A
[3] = binders of probe aFGF2 on microarray, primary screen, stem cell growth factor project, biochemical, small-molecule microarray, fluorescence 635/667 (AID 1067); conditions: higher = more signal;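 also: measures binding of biotinylated aFGF2 protein to printed compounds on slides; z-score merges feature fluorescence and signal-to-noise across triplicate slides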
[4] = binders of probe aFGF10 on microarray, primary screen, stem cell growth factor project, biochemical, small-molecule microarray, fluorescence 635/667 (AID 1071); conditions: higher = more signal;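 also: score merges 667 nm spot intensity and signal to noise from triplicate slides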
[5] = biological target: Neurogenic locus notch homolog protein 2 (Homo sapiens) (UniProt Q04721); assay: Notch2 binders on small-molecule microarrays, primary screen, biochemical, small-molecule microarray, 635 nm fluorescence, stem cell growth factors (AID 1073); conditions: Notch2 binding, higher = more signal
[6] = biological target: Pro-neuregulin-1, membrane-bound isoform (Homo sapiens) (UniProt Q02297); assay: NRG1 binders on small-molecule microarrays, primary screen, psychiatric disease protein project, biochemical, small-molecule microarray, fluorescence 635/667 (AID 1075); conditions: NRG1 binding, 635 nm fluorescence, higher = more signal;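 also: score combines 667 nm spot fluorescence with signal to noise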
[7] = test system: Neuregulin-1 EGF-like domain; assay: binders of neuregulin-1 EGF-like domain, primary screen, biochemical, small-molecule microarray, 635 nm fluorescence (AID 1081); conditions: small-molecule microarray binding, higher = more signal;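 also: binding of the protein to compounds printed on small-molecule microarray slides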
[8] = FRG1 promoter luciferase signal modulators, primary screen, FRG1 inhibition for FSHD, cell-based, C2C12 myotubes, firefly/Renilla luciferase, luminescence (AID 1084); conditions: higher = more signal, called active from +8 up or from −8 down
[9] = binders of probe aFST on microarray, primary screen, stem cell growth factor project, biochemical, small-molecule microarray, fluorescence 635/667 (AID 1086); conditions: higher = more signal;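 also: score merges 667 nm fluorescence with signal-to-noise of each printed compound spot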
[10] = binders of probe aHhip on microarray, primary screen, stem cell growth factor project, biochemical, small-molecule microarray, fluorescence 635/667 (AID 1087); conditions: higher = more signal;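 also: score merges spot fluorescence at 667nm with spot signal to noise ratio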
[11] = test system: PRMT1 (protein arginine N-methyltransferase 1); assay: PRMT1 binders on small-molecule microarrays, primary screen, biochemical, small-molecule microarray, 635 nm fluorescence (AID 1088); conditions: small-molecule microarray binding, higher = more signal;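 also: binding of Prmt1 protein to compounds spotted on small-molecule microarray slides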
[12] = yeast growth modulation, basal conditions, primary screen, YJM789 clinical isolate, OD600, 24 h (AID 1089);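 also: growth of clinical yeast isolate S. cerevisiae YJM 789 seeded 1000 cells per well; test concentration not given here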; conditions: S. cerevisiae YJM789 growth, higher = more signal, called active from +8 up or from −8 down
[13] = fission yeast growth modulation, primary screen, strain 972, OD600, 24 h, no modulator (AID 1090);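 also: basal condition with compound alone and no growth modifier present; test concentration not given here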; conditions: S. pombe 972 growth, higher = more signal, called active from +8 up or from −8 down
[14] = S. cerevisiae growth modulation with rapamycin, primary screen, strain BY4716, OD600, 96 h (AID 1091); conditions: higher = more signal, called active from +8 up or from −8 down; also: test concentration not given here
[15] = biological target: Torsin-1A-interacting protein 2 (Homo sapiens) (UniProt Q8NFQ8); assay: LULL1 binders on small-molecule microarray, primary screen, cell lysate, human LULL1 lysate, 635/667 nm fluorescence (AID 1092); conditions: hLULL1 lysate binding, 635 nm fluorescence, higher = more signal;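 also: probe is lysate of COS7 cells overexpressing human LULL1; score merges per-feature 667 nm fluorescence with signal-to-noise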
[16] = E. coli growth modulation, two-sided OD650, primary screen, E. coli filamentation project, strain DRC41, 24 h (AID 1093); conditions: OD650, 24 h, higher = more signal, called active from +8 up or from −8 down;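 also: MC1000 strain lacking acrAB efflux and sulA so SOS filamentation is blocked; test concentration not given here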
[17] = small-molecule microarray binders of probe aLefty2, primary screen, biochemical, biotinylated probe, 635/667 nm fluorescence (AID 1094); conditions: higher = more signal;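 also: score merges spot fluorescence near 667 nm with spot signal-to-noise ratio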
[18] = test system: Noggin (protein binding on small-molecule microarray); assay: Noggin binders on small-molecule microarray, primary screen, biochemical, 635/667 nm fluorescence (AID 1095); conditions: 635 nm fluorescence, higher = more signal;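 also: score merges 667 nm feature fluorescence with signal to noise over triplicate slides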
[19] = biological target: Neurogenic locus notch homolog protein 3 (Homo sapiens) (UniProt Q9UM47); assay: NOTCH3 binders on small-molecule microarray, primary screen, biochemical, 635/667 nm fluorescence (AID 1096); conditions: NOTCH3 binding, 635 nm fluorescence, higher = more signal
[20] = small-molecule microarray binders of probe aEGFR, primary screen, biochemical, biotinylated probe, 635/667 nm fluorescence (AID 1097); conditions: higher = more signal;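 also: probe is a biotinylated anti-EGFR antibody binding compounds printed on slides; score combines fluorescence near 667 nm and signal to noise of each spot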

Torsin-1A-interacting protein 2 (Homo sapiens), sequence (Q8NFQ8 whole entry, looked up): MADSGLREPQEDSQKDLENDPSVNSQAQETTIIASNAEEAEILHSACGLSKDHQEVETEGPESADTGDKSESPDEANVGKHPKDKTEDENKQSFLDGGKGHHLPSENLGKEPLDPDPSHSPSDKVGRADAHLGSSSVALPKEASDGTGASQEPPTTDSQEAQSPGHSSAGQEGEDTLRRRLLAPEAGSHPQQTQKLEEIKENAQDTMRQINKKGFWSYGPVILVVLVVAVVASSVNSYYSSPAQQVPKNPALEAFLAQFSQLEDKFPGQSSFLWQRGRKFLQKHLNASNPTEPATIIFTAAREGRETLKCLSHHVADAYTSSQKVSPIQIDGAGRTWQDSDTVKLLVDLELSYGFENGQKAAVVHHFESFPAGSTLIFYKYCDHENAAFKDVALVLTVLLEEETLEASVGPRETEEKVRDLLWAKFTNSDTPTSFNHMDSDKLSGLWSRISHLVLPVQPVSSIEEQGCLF
Neurogenic locus notch homolog protein 3 (Homo sapiens), sequence (Q9UM47 whole entry, looked up): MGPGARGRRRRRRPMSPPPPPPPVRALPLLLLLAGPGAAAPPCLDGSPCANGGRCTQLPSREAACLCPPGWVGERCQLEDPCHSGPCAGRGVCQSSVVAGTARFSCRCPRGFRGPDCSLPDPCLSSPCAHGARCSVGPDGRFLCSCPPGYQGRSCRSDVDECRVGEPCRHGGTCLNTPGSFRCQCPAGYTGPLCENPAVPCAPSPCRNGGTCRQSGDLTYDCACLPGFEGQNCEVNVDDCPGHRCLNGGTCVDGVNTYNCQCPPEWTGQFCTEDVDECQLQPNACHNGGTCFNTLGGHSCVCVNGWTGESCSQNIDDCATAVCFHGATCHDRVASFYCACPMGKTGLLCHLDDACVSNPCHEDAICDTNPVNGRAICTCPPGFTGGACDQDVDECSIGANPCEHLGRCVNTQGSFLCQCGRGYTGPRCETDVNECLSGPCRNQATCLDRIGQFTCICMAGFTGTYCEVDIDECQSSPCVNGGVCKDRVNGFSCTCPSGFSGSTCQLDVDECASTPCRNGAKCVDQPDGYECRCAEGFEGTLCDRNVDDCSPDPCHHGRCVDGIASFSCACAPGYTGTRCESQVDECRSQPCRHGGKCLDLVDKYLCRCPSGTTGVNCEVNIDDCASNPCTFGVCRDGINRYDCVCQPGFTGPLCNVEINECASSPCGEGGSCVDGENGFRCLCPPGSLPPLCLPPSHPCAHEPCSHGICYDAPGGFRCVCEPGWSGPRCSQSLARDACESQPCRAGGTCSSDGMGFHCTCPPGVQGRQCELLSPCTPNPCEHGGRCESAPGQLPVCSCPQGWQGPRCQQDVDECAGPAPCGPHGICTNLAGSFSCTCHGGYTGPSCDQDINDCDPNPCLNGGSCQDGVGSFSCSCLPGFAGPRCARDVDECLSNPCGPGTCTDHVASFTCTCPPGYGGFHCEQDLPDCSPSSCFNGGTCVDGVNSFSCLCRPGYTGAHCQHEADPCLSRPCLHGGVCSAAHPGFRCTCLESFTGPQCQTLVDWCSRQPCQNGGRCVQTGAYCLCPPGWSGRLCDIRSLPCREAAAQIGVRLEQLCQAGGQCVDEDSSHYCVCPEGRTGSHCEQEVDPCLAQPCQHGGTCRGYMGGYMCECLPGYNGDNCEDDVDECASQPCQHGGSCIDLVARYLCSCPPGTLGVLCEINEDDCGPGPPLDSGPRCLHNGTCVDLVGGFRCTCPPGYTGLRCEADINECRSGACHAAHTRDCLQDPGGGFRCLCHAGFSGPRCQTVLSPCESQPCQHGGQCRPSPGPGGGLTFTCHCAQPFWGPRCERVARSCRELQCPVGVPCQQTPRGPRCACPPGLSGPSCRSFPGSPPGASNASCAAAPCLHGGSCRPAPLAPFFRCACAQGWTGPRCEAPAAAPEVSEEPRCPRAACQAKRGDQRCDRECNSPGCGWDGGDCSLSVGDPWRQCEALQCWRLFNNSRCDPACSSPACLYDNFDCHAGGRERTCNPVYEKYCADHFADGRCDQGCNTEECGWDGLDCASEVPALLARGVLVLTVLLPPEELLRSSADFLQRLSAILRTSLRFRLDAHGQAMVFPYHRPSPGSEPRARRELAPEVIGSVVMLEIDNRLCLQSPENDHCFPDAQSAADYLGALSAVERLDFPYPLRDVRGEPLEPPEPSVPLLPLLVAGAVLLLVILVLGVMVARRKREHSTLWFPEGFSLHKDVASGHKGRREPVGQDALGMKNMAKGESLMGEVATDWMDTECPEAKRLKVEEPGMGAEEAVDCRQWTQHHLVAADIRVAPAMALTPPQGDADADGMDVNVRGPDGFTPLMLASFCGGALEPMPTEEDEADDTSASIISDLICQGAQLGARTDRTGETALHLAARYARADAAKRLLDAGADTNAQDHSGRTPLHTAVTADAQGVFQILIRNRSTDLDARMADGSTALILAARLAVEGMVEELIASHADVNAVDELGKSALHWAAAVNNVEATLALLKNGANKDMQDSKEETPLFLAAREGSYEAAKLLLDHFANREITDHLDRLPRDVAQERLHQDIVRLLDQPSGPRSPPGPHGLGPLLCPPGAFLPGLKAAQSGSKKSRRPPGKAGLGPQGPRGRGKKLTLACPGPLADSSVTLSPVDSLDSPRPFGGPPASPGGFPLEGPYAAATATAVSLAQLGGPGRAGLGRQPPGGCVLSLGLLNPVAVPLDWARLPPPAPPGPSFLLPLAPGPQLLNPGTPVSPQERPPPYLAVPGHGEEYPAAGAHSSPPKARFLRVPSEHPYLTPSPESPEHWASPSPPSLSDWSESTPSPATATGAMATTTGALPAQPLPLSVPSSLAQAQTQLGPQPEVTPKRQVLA
Pro-neuregulin-1, membrane-bound isoform (Homo sapiens), sequence (Q02297 whole entry, looked up, the tested form may be a part, canonical isoform): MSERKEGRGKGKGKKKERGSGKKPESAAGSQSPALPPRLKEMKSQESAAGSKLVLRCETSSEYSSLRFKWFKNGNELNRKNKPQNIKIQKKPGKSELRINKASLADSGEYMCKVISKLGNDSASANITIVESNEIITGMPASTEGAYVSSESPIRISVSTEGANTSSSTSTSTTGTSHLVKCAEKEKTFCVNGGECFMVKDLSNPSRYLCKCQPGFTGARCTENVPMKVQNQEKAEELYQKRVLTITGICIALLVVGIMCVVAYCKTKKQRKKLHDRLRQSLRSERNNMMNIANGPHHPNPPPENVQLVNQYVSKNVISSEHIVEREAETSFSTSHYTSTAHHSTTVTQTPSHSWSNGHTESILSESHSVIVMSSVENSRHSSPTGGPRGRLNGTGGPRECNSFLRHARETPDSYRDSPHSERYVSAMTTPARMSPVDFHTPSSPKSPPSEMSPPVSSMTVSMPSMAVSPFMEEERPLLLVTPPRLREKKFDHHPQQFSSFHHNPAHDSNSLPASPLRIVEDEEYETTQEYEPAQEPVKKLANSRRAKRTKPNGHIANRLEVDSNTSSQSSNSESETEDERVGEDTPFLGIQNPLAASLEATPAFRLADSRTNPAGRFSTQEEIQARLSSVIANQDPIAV

Row | SMILES | composite z-score [1] | composite z-score [2] | composite z-score [3] | composite z-score [4] | composite z-score [5] | composite z-score [6] | composite z-score [7] | z-score [8] | composite z-score [9] | composite z-score [10] | composite z-score [11] | z-score [12] | z-score [13] | z-score [14] | composite z-score [15] | z-score [16] | composite z-score [17] | composite z-score [18] | composite z-score [19] | composite z-score [20]
1 | COCCOC(=O)N1C(=O)[C@@]2(c3cc(C#CC4(O)CCCCCC4)ccc31)[C@H](c1ccc(O)cc1)N1[C@H](c3ccccc3)[C@H](c3ccccc3)OC(=O)[C@H]1[C@@H]2C(N)=O | -0.0102 | 1.54 | 0.103 | 0.631 | 0.397 | 1.1 | 0.874 | -0.868 (inactive) | 0.351 | -0.0173 | 1.5 | -0.549 (inactive) | -3.29 (inactive) | -0.624 (inactive) | 2.01 | 2.01 (inactive) | 0.178 | 0.0282 | 0.928 | -0.0924
2 | O=C1N(CCS(=O)(=O)c2ccccc2)Cc2ccccc2[C@@H]2OC(c3ccc(OCCCO)cc3)=N[C@]12Cc1ccccc1 | 1.02 | 0.397 | 0.196 | 0.849 | 1.5 | 1.84 | 1.39 | -2.88 (inactive) | 0.843 | -0.338 | 1.53 | 2.44 (inactive) | 1.46 (inactive) | 9.7 (active) | 3.4 | 0.552 (inactive) | 0.657 | 1.1 | 1.01 | 0.442
3 | CCCNC(=O)[C@@H]1c2ccccc2C(=O)N(Cc2cc(C(F)(F)F)cc(C(F)(F)F)c2)[C@H]1c1ccc(CO)cc1 | 0.684 | -0.27 | 0.0064 | 0.0859 | 0.394 | 0.519 | 1.2 | -0.0626 (inactive) | 0.361 | 0.0895 | 1.09 | 0.73 (inactive) | -1.69 (inactive) | -0.262 (inactive) | 1.34 | 0.315 (inactive) | 0.0758 | 0.261 | 0.523 | -0.0255
4 | Cc1ccc(S[C@]2(C(=O)NCCN3CCOCC3)CC(=O)N(Cc3cc(C(F)(F)F)cc(C(F)(F)F)c3)[C@@H]2c2ccc(CO)cc2)cc1 | 0.62 | -0.439 | -0.15 | -1.35 | -1.26 | 1.04 | -0.382 | -1.67 (inactive) | -0.341 | -0.0632 | 1.24 | -1.03 (inactive) | -3.43 (inactive) | -2.07 (inactive) | 1.47 | 0.611 (inactive) | -0.136 | -0.984 | -0.54 | -0.252
5 | CC(C)C[C@@H]1NC(=O)[C@H]2C[C@@H](C(=O)NCCCC[N+](C)(C)C)[C@@H](c3cccc(OCCO)c3)N2C1=O | -0.746 | 1.9 | -0.138 | 0.253 | -0.942 | 1.95 | 1.43 | 0.683 (inactive) | -0.233 | -0.717 | 0.617 | -0.276 (inactive) | -0.262 (inactive) | -2.33 (inactive) | 3.37 | 0.395 (inactive) | -0.348 | 1.21 | 1.03 | 0.009
6 | COc1ccc(C#Cc2ccc3c(c2)[C@]2(C(=O)N3)[C@H](c3ccc(O)cc3)N3[C@H](c4ccccc4)[C@H](c4ccccc4)OC(=O)[C@H]3[C@@H]2C(=O)N2CCN(c3ncccn3)CC2)cc1 | 0.286 | 1.31 | -0.0625 | 0.0869 | 1.19 | 1.64 | 0.892 | -0.36 (inactive) | 0.252 | 0.186 | 1.18 | 0.478 (inactive) | -1.84 (inactive) | 2.15 (inactive) | 2.01 | 1.99 (inactive) | 0.0708 | -0.0098 | 0.536 | -0.0854
7 | COc1ccc(C(=O)Nc2cccc(CN3C(=O)[C@@]4(O[C@@H](CCO)[C@H]([Si](C)(C)c5ccc(OC)cc5)[C@H]4C)c4ccccc43)c2)cc1 | 0.457 | -0.0176 | -0.0784 | 0.19 | 0.0782 | -0.0498 | 0.984 | -3.53 (inactive) | 0.0018 | -0.216 | 0.95 | 0.324 (inactive) | -9.44 (active) | 0.2 (inactive) | 1.35 | 1.68 (inactive) | 0.0005 | 0.297 | 0.0772 | -0.155
8 | CCOC(=O)C[C@H]1[C@H](OC(=O)c2ccc(C(=O)c3ccccc3)cc2)[C@@H](NC(=O)Cc2ccc(OC)cc2)c2cc(OCCCO)ccc2N1C(=O)Cc1ccc(OC)cc1 | 0.0476 | 0.346 | 0.007 | 0.35 | 0.903 | 0.752 | 0.668 | -1.22 (inactive) | 0.971 | -0.132 | 1.21 | -0.574 (inactive) | -1.42 (inactive) | -0.914 (inactive) | 1.66 | 1.78 (inactive) | 0.0673 | 0.22 | 1.13 | -0.0131
9 | [N-]=[N+]=Nc1ccccc1[C@H]1OC(c2ccc(OCCCO)cc2)=N[C@@]1(Cc1ccccc1)C(N)=O | 1.28 | 1.6 | 0.317 | 0.988 | 1.42 | 1.14 | 1.13 | -0.191 (inactive) | 1.42 | 0.0053 | 1.55 | 2.87 (inactive) | -1.11 (inactive) | -0.321 (inactive) | 2.62 | 1.6 (inactive) | 0.789 | 0.49 | 1.09 | 0.441
